Results as given in PubChem BioAssay (NCATS).
Inconclusive results are not listed. Active and inactive are the calls of the source. Calls come from the whole dose curve; as a rule, active = well fitted inhibition curve with a large enough effect; inconclusive = small, poorly fitted or top-dose-only effect; inactive = flat fitted curve, though single readings scatter.

Experiment: BET inhibitor-based combinations targeting novel dependencies in MECOM-rearranged (r) AML: AML-191 cell line (AID 2202236; note: nearly all actives have a fitted effect of over 35% in size;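 for viability (% of control): plate controls were vehicle wells for no effect and wells without cells for full effect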)
Details: AML-191 viability, CellTiter-Glo luminescence, 48 h; series mostly up to 46 µM; viability (% of control): at the top concentration
From the text: Ecotropic viral insertion site 1 (EVI1) is located on chromosome 3q26.2 as part of the MECOM (MDS and EVI1 complex) locus. Under normal hematopoiesis, EVI1 is a regulator of hematopoietic stem cell maintenance and self-renewal and EVI1 levels decrease as the cells differentiate. In approximately 5-10% of de novo acute myeloid leukemia (AML) EVI1 is aberrantly expressed, including Chromosomal inv(3)(q21;q26.2) or t(3;3)(q21;q26.2) alterations (MECOM-r) that account for about 50% of AML with EVI1 overexpression 31. AMLs with high levels of EVI1 have a poor prognosis and an overall survival time averaging between 10-14 months. EVI1 overexpression confers resistance in leukemia cells, highlighting the need to develop new targeted therapies for EVI1 overexpressing AMLs.
Here, we performed an unbiased chemical drug screening by evaluating the single agent activity of a collection of 2,480 oncology-focused, approved and investigational drugs (NCATS Mechanism Interrogation Plates, MIPE v5.0) against a panel of seven AML cell lines. These included four MECOM-r cell-lines (AML-191, AML-194, UCSD-AML1 and HNT-34) and three non-MECOM-r AMLs (MV4-11, OCI-AML3 and SET-2). Exploiting the mechanistic redundancy built in the library, we identified target-level sensitivities in MECOM-r AML cells and relative activity as compared to other AML subtypes.
A collection of 2480 mechanistically annotated dugs (MIPE v5.0) was used to screen four 3q26.2 rearranged AML cell lines and three non-3q26.2 rearranged AML cell lines. This library purposely exploits redundancy by including multiple inhibitors of key onco-targets, while simultaneously encompassing mechanistic diversity, targeting more than 800 distinct mechanisms of action. Briefly, cells were seeded in 5 uL of growth media using a Multidrop Combi dispenser into 1536 well white polystyrene tissue culture treated plates (Corning) at a density of 500cells/well. For each cell-line, for each of the 2480 drugs in MIPE v5.0 library, an 11-point dose curve was generated via a 1536 pin-tool. Plates were incubated for 48 hr at standard incubator conditions, covered by a stainless steel gasketed lid to prevent evaporation. Cell viability was determined by luminescence based, Cell Titer Glo assay (Promega). In detail, 3 uL of Cell Titer Glo were added to each well and plates were incubated at room temperature for 15 min with a stainless-steel lid in place. Luminescence readings were taken using a Viewlux (PerkinElmer) with a 2 s exposure time per plate. Compound dose-response curves were normalized to DMSO and empty well controls on each plate. Quantitative drug activity data from dose-response curves was determined utilizing area Under the Curve (AUC) and Z-transformed AUC (Z-AUC, a mean-centering transformation applied to each individual cell-line screened).
Potency is the fitted concentration of half-maximal effect.

Structure (SMILES)	Potency	viability (% of control)
Oc1c(Cl)cc(Cl)c2cccnc12	8.33 µM (active)	
CC(=O)Oc1cc2c(s1)CCN(C(C(=O)C1CC1)c1ccccc1F)C2 (stereo not given)		105% (inactive)
CC#C[C@@H](CC(=O)O)c1ccc(OCc2cccc(-c3ccc(C(F)(F)F)cc3)c2)cc1	20.9 µM (active)	
O=C(O)[C@H](CC(=O)N1C[C@H]2CCCC[C@H]2C1)Cc1ccccc1		107% (inactive)
NC(=O)C1CCCc2c1[nH]c1ccc(Cl)cc21 (stereo not given)		101% (inactive)
CC1(C)CCC(CN2CCN(c3ccc(C(=O)NS(=O)(=O)c4ccc(NCC5CCOCC5)c([N+](=O)[O-])c4)c(Oc4cnc5[nH]ccc5c4)c3)CC2)=C(c2ccc(Cl)cc2)C1	18.6 µM (active)	
CCN1CCCC1CNC(=O)c1cc(S(=O)(=O)CC)c(N)cc1OC (stereo not given)		117% (inactive)
CC(C)c1cc(CNc2nc(Nc3cc(C4CC4)[nH]n3)cc(N3CCN(C)CC3)n2)on1	0.0833 µM (active)	
CCOc1cc(N)c(Cl)cc1C(=O)NCC1CN(Cc2ccc(F)cc2)CCO1 (stereo not given)		103% (inactive)
CN1CCN(C2CCN(C(=O)Nc3cc(Oc4ccc(NC(=O)C5(C(=O)Nc6ccc(F)cc6)CC5)c(F)c4)ccn3)CC2)CC1	18.6 µM (active)	
COc1c2occc2cc2ccc(=O)oc12		91.1% (inactive)
CC1=C(CO)C(=O)O[C@@H]([C@@H](C)[C@H]2CC[C@H]3[C@@H]4C[C@H]5O[C@]56[C@@H](O)C=CC(=O)[C@]6(C)[C@H]4CC[C@]23C)C1	0.372 µM (active)	
CO[C@@H]1COCC[C@@H]1N[C@@H]1CC[C@@](C(=O)N2CCc3ncc(C(F)(F)F)cc3C2)(C(C)C)C1		110% [at 15.6 µM] (inactive)
CNc1nccc(-c2cccnc2Oc2cc(C(=O)Nc3cccc(C(F)(F)F)c3)ccc2C)n1	6.61 µM (active)	
O=C(O)c1ccc(CCCc2ccc(OCCc3ccc(F)cc3)cc2)o1		96.8% (inactive)
CC(=O)N1CCN(CCOc2ccc(C3CCN(C4=Nn5c(nnc5C(F)(F)F)CC4)CC3)cc2)CC1		49.6% (inactive)
Cc1ccc(CN2CCNCC2)cc1NC(=O)CNc1ccc(F)c(F)c1		104% (inactive)
CCN(CC)CCCCNc1ncc2cc(-c3cc(OC)cc(OC)c3)c(NC(=O)NC(C)(C)C)nc2n1	18.6 µM (active)	
Cc1cc2c(cc1C1(c3ccc(C(=O)O)cn3)CC1)C(C)(C)CCC2(C)C		97.9% (inactive)
Cc1nc(-c2cccnc2)sc1C(=O)Nc1ccccc1-c1cn2c(CN3CCOCC3)csc2n1		113% (inactive)

Structure (SMILES)	Potency	viability (% of control)
Cc1ccc(NC(=O)c2cccc(N(C)C)c2)cc1NC(=O)c1ccc(O)cc1		90.5% (inactive)
Cc1ccc(C(=O)Nc2ccc(Oc3cc4cnn(C)c4cc3-c3cn[nH]c3)c(F)c2)c(=O)n1-c1ccc(F)cc1	6.61 µM (active)	
CN1C(C(=O)Nc2ccccn2)=C(O)c2ccccc2S1(=O)=O		107% (inactive)
CC(C)c1nn(-c2c(Cl)cccc2Cl)c2nc(Cc3ccc(OCCO)cc3)[nH]c(=O)c12	0.0295 µM (active)	
Nc1ncnc2ccccc12		110% (inactive)
C[C@H](Nc1ncnc2nc[nH]c12)c1cc2ccc(F)cc2nc1-c1ccccn1	18.6 µM (active)	
Nc1ccn(C2CO[C@H](CO)O2)c(=O)n1 (stereo not given in full)		103% (inactive)
O=S(=O)(c1cccc2c(I)cccc12)N1CCCNCC1		93.6% (inactive)
COc1cc2c(NC3CCN(C(C)C)CC3)nc(C3CCCCC3)nc2cc1OCCCN1CCCC1	20.9 µM (active)	
COc1ccc([C@@H]2CNC(=O)C2)cc1OC1CCCC1		103% (inactive)
N#CC[C@H](C1CCCC1)n1cc(-c2ncnc3[nH]ccc23)cn1	5.9 µM (active)	
CC(=O)Nc1ccc(C(=O)Nc2ccccc2N)cc1	18.6 µM (active)	
CN1C(=O)N[C@@H](Cc2c[nH]c3c(Cl)cccc23)C1=O		104% (inactive)
CCCCOCCOc1nc(-c2ccc(C(=O)O)c(F)c2)sc1C	2.63 µM (active)	
COc1cc(F)c(C(C)C)cc1-c1ccc(C(F)(F)F)cc1CN1C(=O)O[C@H](c2cc(C(F)(F)F)cc(C(F)(F)F)c2)[C@@H]1C		98.8% (inactive)
CCOC(=O)[C@H]1O[C@@H]1C(=O)N[C@@H](CC(C)C)C(=O)NCCC(C)C		99.6% (inactive)
CNC(=O)c1nn(C)c2c1C(C)(C)Cc1cnc(Nc3ccc(N4CCN(C)CC4)cc3)nc1-2	1.18 µM (active)	
Cc1cc(C(C)(C)C)c(O)c(C)c1CC1=NCCN1		112% (inactive)
Cc1cc2c(C(C)C)c(O)c(O)c(C=O)c2c(O)c1-c1c(C)cc2c(C(C)C)c(O)c(O)c(C=O)c2c1O	9.34 µM (active)	
Cc1c(-c2ccnn2C)cc(C(=O)NCc2ccc(S(C)(=O)=O)cn2)c(=O)n1-c1cccc(C(F)(F)F)c1		83.6% (inactive)
